# PubChem BioAssay AID624093 (National Center for Advancing Translational Sciences (NCATS), 2012)
# Records with an inconclusive call do not appear. Activity calls are given as the source filed them. Calls come from the whole dose curve; as a rule, active = well fitted inhibition curve with a large enough effect; inconclusive = small, poorly fitted or top-dose-only effect; inactive = flat fitted curve, though single readings scatter.
# Target: Dual specificity tyrosine-phosphorylation-regulated kinase 1A (Homo sapiens) (UniProt Q13627)
# Assay: Confirmation Assay for Inhibitors of Dyrk1a (Kinase-Glo Assay): KU probe
# Details: Kinase-Glo ATP luminescence; series mostly up to 76.9 µM; activity, negative = inhibition: at the top concentration
# Source text: NIH Molecular Libraries Probe Production Centers Network [MLPCN] NIH Chemical Genomics Center [NCGC] MLSCN Grant: 1R03MH084827-01 PI Name: Tom Misteli NCGC Assay Overview: The CMGC group of protein kinases which includes CDK-like kinases (Clk) and Dyks are essential kinases found in all eukaryotes. Clks have been implicated to play a role in the regulation of alternative splicing; while Dyrks, in particular over expression of Dyrk1A, has been linked to diseases as Down syndrome (DS; OMIM 190685) and Alzheimer disease (AD; OMIM 104300). Among the members of the CMGC group, the Clks and the Dyrks are very closely related therefore to determine validity and selectivity of an active compound observed in the CLK4 qHTS screen (AID:1770), a bioluminescent counter-screen against Dyrk1A was developed. In addition, potent and selective compounds against Dyrk1A were identified to further assess the role of this enzyme in DS and AD. Dyrk1A (Invitrogen, cat # PV3785) was assayed using ATP and DYRKtide (AnaSpec, cat# 62698) as substrates. Promega Kinase-Glo (cat# V6712) technology was used to detect the residual ATP following kinetic reaction. The Kinase-Glo Plus contains Ultra-Glo [5] luciferase and D-luciferin which generates a bioluminescence signal from the remaining ATP. No enzyme and harmine (Sigma, cat # 286044-1G), a compound shown to inhibit Dyrks were used as a positive control; while DMSO treatment was used as a negative control.
# NCGC Assay Protocol Summary: Two uL/well of substrate solution (8uM Dyrktide, 2uM ATP, 25mM Tris-HCl pH 7.5, 10mM MgCl2 , 0.5mM EGTA, 5mM cystein, 0.01% Triton X-100 final concentration) was dispensed into 1536-well assay plates (Greiner, solid white, medium-binding plates) with Aurora Discovery BioRAPTR Flying Reagent Dispenser (FRD, Beckton-Dickenson). Compound solution (23 nL) was transferred to the assay plate using Kalypsys pin tool equipped with a 1536-pin tool. One uL/well enzyme solution (5nM Dyrk1A, 25mM Tris-HCl pH7.5, 10mM MgCl2, 0.5mM EGTA, 5mM cystein, 0.01% Triton X-100 final concentration) was then added using FRD yielding a total kinase reaction volume of 3uL/well. After 2 hours of room temperature incubation, 3uL Kinase-Glo detection reagent was added for a final assay volume of 6uL/well. The plates were spun for 30 seconds (1000 rpm) and incubated at ambient temperature for 2 minutes followed by a luminescence read using Perkin Elmer ViewLux plate reader at 3 seconds exposure time and 2x binning.
SMILES,Potency,"activity, negative = inhibition"
O=C(O)c1ccc(-c2ccc3ncnc(NCc4nccs4)c3c2)o1,8230 nM (active),
CN(C)c1ccc(-c2ncccn2)cc1,,-3.87% (inactive)
c1nc(NCC2CC2)c2cc(-c3ccc4c(c3)OCO4)ccc2n1,41.2 nM (active),
O=C(O)c1ccc(-c2ccc3ncnc(N4CCOCC4)c3c2)o1,26000 nM (active),
CN(CC1CCCCO1)c1ncnc2ccc(-c3ccc4c(c3)OCO4)cc12 (stereo not given),207 nM (active),
O=C(O)c1ccc(-c2ccc3ncnc(NCC4CCCO4)c3c2)o1 (stereo not given),20700 nM (active),
FC(F)(F)c1cccc(Nc2nccc(-c3ccc4c(c3)OCO4)n2)c1,65.4 nM (active),
c1nc(NCC2CCCCC2)c2cc(-c3ccc4c(c3)OCO4)ccc2n1,116 nM (active),
CN(C)c1ccc(-c2nccc(NCc3ccc(Cl)c(Cl)c3)n2)cc1,,-3.23% (inactive)
c1cc(-c2ccoc2)nc(-c2ccc3c(c2)OCO3)n1,29200 nM (active),
CN(C)c1ccc(-c2nccc(NCc3ccccc3)n2)cc1,,-4.92% (inactive)
Clc1ccc(CNc2ccnc(-c3ccc4c(c3)OCO4)n2)cc1,,-15.5% (inactive)
Brc1cc(Br)cc(CNc2nccc(-c3ccc4c(c3)OCO4)n2)c1,73.3 nM (active),
O=c1cnc2cnc(Nc3ccccc3)nc2n1CCc1ccccc1,292 nM (active),
Clc1cc(Cl)cc(CNc2ccnc(-c3ccc4c(c3)OCO4)n2)c1,,-17.3% (inactive)
Clc1ccc(CNc2ncncc2-c2ccc3c(c2)OCO3)cc1Cl,4120 nM (active),
CN(C)c1ccc(-c2nccc(NCc3ccc(Cl)cc3)n2)cc1,,-1.69% (inactive)
CC(C)(C)CNc1ncnc2ccc(-c3ccc4c(c3)OCO4)cc12,11.6 nM (active),
CC(=O)c1ccc(-c2ccc3ncnc(NCc4ccc(C)o4)c3c2)o1,1640 nM (active),
Cc1csc(CNc2ncnc3ccc(-c4ccc(CO)o4)cc23)n1,10400 nM (active),

SMILES,Potency,"activity, negative = inhibition"
Clc1ccc(CNc2ccnc(-c3ccc4[nH]ncc4c3)n2)cc1Cl,4630 nM (active),
O=[N+]([O-])c1cc(Nc2nccc(-c3ccc4c(c3)OCO4)n2)cc(C(F)(F)F)c1,146 nM (active),
CN(CC1CCCCC1)c1ncnc2ccc(-c3ccc4c(c3)OCO4)cc12,1160 nM (active),
COc1ccc(-c2nccc(NCc3ccc(Cl)cc3)n2)cc1,,-9.84% (inactive)
c1cncc(CNc2nccc(-c3ccc4c(c3)OCO4)n2)c1,36.8 nM (active),
Clc1ccc(CNc2nccc(-c3ccc4cn[nH]c4c3)n2)cc1Cl,412 nM (active),
CCN(C)c1ncnc2ccc(-c3ccc4c(c3)OCO4)cc12,260 nM (active),
c1cnc(-c2ccc3c(c2)OCO3)nc1,,-7.86% (inactive)
COc1ccc(-c2ccnc(NCc3ccc(Cl)cc3)n2)cc1,1840 nM (active),
c1nc(NCC2CCCOC2)c2cc(-c3ccc4c(c3)OCO4)ccc2n1 (stereo not given),116 nM (active),
Cc1c(-c2ccnc(NCc3cccnc3)n2)sc(=O)n1C,146 nM (active),
c1nc(NCCc2cnc[nH]2)c2cc(-c3ccc4c(c3)OCO4)ccc2n1,328 nM (active),
c1nc(NCC2CCOC2)c2cc(-c3ccc4c(c3)OCO4)ccc2n1 (stereo not given),92.3 nM (active),
N#Cc1cccc(-c2ncccn2)c1,,-13.2% (inactive)
Cc1c(-c2ccnc(NCc3ccc(Cl)cc3)n2)sc(=O)n1C,164 nM (active),
Cc1c(-c2ccnc(Nc3cc(Br)cc(C(F)(F)F)c3)n2)sc(=O)n1C,130 nM (active),
c1cncc(CNc2ccnc(-c3ccc4ccccc4c3)n2)c1,14600 nM (active),
COc1cccc(-c2ccnc(NCc3ccc(Cl)c(Cl)c3)n2)c1,5820 nM (active),
Clc1ccc(CNc2nccc(-c3ccc4[nH]ncc4c3)n2)cc1Cl,328 nM (active),
COc1ccc(-c2ccnc(NCc3ccc(Cl)c(Cl)c3)n2)cc1,733 nM (active),
